# Assay results: paper PMC7862700, “An all-to-all approach to the identification of sequence-specific readers for epigenetic DNA modifications on cytosine”
# Assays:
# Experiment in all cases: DAPPL (digital affinity profiling via proximity ligation, sequencing); 10 mM Tris-HCl pH 7.5, 50 mM NaCl, 1 mM DTT, 4% glycerol, room temperature, 30 min; GST-TFs on glutathione beads, 16-mer random dsDNA library, 0.1% formaldehyde crosslink after washing; high values mean tight binding
# FEV = biological target: T1, FEV (Homo sapiens, UniProt Q99581 1-238); settings: protein: recombinant; tags: N-terminal GST; dsDNA, one strand shown
# T1 sequence: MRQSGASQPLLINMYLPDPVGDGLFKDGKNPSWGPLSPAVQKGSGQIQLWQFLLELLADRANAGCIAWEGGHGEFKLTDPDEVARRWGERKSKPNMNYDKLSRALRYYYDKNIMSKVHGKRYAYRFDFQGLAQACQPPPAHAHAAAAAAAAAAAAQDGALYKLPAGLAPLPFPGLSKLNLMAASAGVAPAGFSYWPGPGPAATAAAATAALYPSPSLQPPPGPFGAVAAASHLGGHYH
# Outline: (§1)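 Sequencing on an Illumina NextSeq500 followed washing, crosslinking with 0.1% formaldehyde, proximity ligation (BsaI/T4 ligase, 1 h, 37 °C) and PCR amplification of pools that had been incubated for 30 min at room temperature with 200 nmole of a random double-stranded 16-mer DNA library in Tris/NaCl/DTT/glycerol buffer. Each pool held DNA-barcoded human transcription factors, expressed in yeast as GST fusions and captured on glutathione beads, plus a tag-only sample. Binding signal is a hexamer's read frequency for a factor divided by its frequency in the tag-only sample.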
# ETV5 = ETV5 (Homo sapiens, UniProt P41161 1-510); settings: protein: recombinant; tags: N-terminal GST; dsDNA, one strand shown
# Outline: as §1
# HSF1 = HSF1 (Homo sapiens, UniProt Q00613 1-529); settings: protein: recombinant; tags: N-terminal GST; chain copies: 3; dsDNA, one strand shown
# Outline: as §1
# SPIC = biological target: T2, SPIC (Homo sapiens, UniProt Q8N5J4 1-248); settings: protein: recombinant; tags: N-terminal GST; dsDNA, one strand shown
# T2 sequence: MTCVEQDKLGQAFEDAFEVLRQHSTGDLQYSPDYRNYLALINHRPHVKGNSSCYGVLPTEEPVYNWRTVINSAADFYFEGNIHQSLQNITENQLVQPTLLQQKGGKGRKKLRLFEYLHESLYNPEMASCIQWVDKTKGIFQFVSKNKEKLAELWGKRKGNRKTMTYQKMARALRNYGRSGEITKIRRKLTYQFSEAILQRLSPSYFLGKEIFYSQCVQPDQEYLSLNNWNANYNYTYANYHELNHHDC
# Outline: as §1
# ELF4 = ELF4 (Homo sapiens, UniProt Q99607 1-663); settings: protein: recombinant; tags: N-terminal GST; dsDNA, one strand shown
# Outline: as §1
# ELK4 = biological target: T3, ELK4 (Homo sapiens, UniProt P28324-2 1-405); settings: protein: recombinant; tags: N-terminal GST; dsDNA, one strand shown
# T3 sequence: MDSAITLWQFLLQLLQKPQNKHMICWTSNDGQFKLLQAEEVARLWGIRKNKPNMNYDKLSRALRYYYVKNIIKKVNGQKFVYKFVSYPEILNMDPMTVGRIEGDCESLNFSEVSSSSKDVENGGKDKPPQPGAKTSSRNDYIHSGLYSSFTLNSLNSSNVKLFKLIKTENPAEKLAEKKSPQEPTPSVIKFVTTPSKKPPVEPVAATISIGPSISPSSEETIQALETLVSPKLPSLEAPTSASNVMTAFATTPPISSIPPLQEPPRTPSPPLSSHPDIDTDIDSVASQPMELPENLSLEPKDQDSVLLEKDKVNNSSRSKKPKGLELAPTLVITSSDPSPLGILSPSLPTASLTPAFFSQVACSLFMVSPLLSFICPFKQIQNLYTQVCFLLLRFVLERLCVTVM
# Outline: as §1
# ETV2 = biological target: T4, ETV2 (Homo sapiens, UniProt O00321 1-342); settings: protein: recombinant; tags: N-terminal GST; dsDNA, one strand shown
# T4 sequence: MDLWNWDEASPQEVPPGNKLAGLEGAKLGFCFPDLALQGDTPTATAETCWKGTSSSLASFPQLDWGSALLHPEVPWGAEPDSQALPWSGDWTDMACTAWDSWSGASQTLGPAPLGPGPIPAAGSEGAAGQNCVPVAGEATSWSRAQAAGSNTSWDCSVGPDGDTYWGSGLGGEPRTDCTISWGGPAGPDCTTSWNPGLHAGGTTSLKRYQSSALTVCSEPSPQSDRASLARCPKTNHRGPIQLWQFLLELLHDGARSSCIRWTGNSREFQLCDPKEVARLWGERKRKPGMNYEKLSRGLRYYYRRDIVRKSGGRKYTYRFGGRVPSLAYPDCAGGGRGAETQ
# Outline: as §1
# ELF3 = biological target: T5, ELF3 (Homo sapiens, UniProt P78545 1-371); settings: protein: recombinant; tags: N-terminal GST; dsDNA, one strand shown
# T5 sequence: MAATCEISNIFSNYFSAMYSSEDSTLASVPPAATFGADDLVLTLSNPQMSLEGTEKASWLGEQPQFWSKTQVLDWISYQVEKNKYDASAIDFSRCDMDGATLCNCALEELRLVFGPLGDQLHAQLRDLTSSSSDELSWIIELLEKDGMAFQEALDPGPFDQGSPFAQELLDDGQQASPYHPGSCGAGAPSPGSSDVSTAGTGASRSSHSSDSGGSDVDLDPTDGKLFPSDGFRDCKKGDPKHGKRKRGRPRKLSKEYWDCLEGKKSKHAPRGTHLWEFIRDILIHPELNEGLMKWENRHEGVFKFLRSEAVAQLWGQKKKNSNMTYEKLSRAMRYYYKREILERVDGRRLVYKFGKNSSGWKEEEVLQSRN
# Outline: as §1
# ETV1 = ETV1 (Homo sapiens, UniProt P50549 1-477); settings: protein: recombinant; tags: N-terminal GST; dsDNA, one strand shown
# Outline: as §1
# ERF = biological target: T6, ERF (Homo sapiens, UniProt P50548 1-548); settings: protein: recombinant; tags: N-terminal GST; dsDNA, one strand shown
# T6 sequence: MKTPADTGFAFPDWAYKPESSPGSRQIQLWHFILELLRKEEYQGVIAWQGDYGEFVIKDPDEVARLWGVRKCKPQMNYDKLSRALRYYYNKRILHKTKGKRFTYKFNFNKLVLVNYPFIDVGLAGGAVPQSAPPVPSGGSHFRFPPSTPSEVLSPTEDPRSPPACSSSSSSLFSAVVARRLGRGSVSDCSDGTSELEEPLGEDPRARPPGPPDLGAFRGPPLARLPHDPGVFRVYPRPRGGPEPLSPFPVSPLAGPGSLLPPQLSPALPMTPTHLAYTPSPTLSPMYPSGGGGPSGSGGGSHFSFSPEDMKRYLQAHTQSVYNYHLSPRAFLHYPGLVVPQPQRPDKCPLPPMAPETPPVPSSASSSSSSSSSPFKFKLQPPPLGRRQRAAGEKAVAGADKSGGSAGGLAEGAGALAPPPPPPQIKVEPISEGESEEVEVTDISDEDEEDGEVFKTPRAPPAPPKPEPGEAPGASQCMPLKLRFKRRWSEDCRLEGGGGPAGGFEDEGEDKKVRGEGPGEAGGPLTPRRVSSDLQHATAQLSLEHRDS
# Outline: as §1
# ETV3L = biological target: T7, ETV3L (Homo sapiens, UniProt Q6ZN32 1-361); settings: protein: recombinant; tags: N-terminal GST; dsDNA, one strand shown
# T7 sequence: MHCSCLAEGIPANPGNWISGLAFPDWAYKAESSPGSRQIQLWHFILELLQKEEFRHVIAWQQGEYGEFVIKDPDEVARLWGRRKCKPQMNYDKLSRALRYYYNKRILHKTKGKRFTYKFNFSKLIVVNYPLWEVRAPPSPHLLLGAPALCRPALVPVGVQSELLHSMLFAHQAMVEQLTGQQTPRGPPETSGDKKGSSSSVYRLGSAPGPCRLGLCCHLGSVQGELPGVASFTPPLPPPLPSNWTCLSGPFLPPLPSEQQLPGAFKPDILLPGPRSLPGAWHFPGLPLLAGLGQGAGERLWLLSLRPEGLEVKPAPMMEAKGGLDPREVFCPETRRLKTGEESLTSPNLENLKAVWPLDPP
# Outline: as §1
# ETS2 = biological target: T8, ETS2 (Homo sapiens, UniProt P15036 1-469); settings: protein: recombinant; tags: N-terminal GST; dsDNA, one strand shown
# T8 sequence: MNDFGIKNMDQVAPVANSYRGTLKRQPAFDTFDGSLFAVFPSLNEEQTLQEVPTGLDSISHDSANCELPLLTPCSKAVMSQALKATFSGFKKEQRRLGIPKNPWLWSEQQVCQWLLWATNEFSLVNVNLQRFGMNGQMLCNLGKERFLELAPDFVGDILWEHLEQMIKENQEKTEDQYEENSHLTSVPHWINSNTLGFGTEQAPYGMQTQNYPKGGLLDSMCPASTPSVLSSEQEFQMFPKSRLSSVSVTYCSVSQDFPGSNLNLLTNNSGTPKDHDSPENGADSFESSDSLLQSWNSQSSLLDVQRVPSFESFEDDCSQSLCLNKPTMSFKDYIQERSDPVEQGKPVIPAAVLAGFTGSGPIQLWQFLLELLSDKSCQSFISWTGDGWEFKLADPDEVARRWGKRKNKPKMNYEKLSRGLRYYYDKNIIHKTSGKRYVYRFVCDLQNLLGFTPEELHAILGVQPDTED
# Outline: as §1
# SPDEF = biological target: T9, SPDEF (Homo sapiens, UniProt O95238 1-335); settings: protein: recombinant; tags: N-terminal GST; dsDNA, one strand shown
# T9 sequence: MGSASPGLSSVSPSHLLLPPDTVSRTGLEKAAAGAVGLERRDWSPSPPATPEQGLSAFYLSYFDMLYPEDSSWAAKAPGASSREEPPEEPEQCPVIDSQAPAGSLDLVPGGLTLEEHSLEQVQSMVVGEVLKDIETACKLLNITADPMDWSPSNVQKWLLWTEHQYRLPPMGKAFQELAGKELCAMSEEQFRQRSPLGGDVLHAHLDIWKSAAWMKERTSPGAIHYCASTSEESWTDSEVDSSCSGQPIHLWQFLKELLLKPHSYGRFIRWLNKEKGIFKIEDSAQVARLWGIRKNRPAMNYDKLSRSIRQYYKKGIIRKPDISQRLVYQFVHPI
# Outline: as §1
# ETV7 = biological target: T10, ETV7 (Homo sapiens, UniProt Q9Y603 1-341); settings: protein: recombinant; tags: N-terminal GST; dsDNA, one strand shown
# T10 sequence: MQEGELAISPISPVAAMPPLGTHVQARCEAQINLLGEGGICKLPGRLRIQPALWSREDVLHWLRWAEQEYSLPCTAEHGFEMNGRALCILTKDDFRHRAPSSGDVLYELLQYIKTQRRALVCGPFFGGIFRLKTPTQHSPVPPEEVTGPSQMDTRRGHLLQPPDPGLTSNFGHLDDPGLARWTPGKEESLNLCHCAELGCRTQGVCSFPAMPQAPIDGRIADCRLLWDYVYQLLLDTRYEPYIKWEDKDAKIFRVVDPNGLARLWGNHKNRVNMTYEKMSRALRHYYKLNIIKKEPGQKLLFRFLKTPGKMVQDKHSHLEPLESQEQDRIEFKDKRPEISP
# Outline: as §1
# ELF5 = biological target: T11, ELF5 (Homo sapiens, UniProt Q9UKW6-2 1-255); settings: protein: recombinant; tags: N-terminal GST; dsDNA, one strand shown
# T11 sequence: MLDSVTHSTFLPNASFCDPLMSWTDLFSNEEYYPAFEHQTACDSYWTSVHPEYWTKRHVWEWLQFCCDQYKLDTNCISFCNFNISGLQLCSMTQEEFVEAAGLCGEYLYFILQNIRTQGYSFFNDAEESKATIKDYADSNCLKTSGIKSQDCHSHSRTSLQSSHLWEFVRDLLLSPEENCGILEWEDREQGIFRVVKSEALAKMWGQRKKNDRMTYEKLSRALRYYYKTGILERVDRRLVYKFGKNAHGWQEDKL
# Outline: as §1
# ETV3 = biological target: T12, ETV3 (Homo sapiens, UniProt P41162-2 1-143); settings: protein: recombinant; tags: N-terminal GST; dsDNA, one strand shown
# T12 sequence: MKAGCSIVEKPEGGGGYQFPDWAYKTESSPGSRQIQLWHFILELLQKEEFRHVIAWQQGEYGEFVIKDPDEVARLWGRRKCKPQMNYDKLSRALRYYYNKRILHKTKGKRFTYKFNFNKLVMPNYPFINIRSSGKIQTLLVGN
# Outline: as §1
# ETV6 = ETV6 (Homo sapiens, UniProt P41212 1-452); settings: protein: recombinant; tags: N-terminal GST; dsDNA, one strand shown
# Outline: as §1
# ELF4, sequence (Q99607 whole entry): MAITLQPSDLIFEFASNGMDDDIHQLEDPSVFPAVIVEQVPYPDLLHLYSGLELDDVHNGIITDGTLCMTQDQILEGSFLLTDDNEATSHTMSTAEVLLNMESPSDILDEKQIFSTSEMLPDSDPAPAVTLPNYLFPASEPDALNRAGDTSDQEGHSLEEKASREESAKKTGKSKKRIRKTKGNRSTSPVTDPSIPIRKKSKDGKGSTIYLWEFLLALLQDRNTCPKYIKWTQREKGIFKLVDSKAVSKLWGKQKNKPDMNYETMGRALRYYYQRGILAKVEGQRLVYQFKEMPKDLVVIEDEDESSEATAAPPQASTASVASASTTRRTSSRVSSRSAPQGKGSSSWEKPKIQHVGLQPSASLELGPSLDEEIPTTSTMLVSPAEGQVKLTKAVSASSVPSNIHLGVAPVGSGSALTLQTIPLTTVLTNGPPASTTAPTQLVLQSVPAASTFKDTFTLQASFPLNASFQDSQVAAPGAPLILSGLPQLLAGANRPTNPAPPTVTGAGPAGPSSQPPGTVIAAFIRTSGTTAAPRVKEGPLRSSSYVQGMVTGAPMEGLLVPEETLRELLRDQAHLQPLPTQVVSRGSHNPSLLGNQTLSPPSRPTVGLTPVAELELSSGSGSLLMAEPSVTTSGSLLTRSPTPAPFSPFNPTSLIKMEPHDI
# ETV5, sequence (P41161 whole entry): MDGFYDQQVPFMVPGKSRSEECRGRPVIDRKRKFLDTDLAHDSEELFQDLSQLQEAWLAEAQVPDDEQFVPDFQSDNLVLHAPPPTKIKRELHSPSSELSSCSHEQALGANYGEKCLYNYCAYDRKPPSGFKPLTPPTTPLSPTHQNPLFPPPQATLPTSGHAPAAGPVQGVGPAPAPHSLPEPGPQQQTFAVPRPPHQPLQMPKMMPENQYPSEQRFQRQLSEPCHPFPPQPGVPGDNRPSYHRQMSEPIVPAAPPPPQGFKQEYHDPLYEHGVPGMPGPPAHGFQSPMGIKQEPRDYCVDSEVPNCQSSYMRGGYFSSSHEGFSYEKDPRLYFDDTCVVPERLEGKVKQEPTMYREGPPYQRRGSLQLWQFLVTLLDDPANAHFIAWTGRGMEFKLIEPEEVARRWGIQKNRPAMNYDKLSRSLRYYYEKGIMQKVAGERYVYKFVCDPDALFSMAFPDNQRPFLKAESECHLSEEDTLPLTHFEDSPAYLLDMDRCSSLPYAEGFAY
# ETV1, sequence (P50549 whole entry): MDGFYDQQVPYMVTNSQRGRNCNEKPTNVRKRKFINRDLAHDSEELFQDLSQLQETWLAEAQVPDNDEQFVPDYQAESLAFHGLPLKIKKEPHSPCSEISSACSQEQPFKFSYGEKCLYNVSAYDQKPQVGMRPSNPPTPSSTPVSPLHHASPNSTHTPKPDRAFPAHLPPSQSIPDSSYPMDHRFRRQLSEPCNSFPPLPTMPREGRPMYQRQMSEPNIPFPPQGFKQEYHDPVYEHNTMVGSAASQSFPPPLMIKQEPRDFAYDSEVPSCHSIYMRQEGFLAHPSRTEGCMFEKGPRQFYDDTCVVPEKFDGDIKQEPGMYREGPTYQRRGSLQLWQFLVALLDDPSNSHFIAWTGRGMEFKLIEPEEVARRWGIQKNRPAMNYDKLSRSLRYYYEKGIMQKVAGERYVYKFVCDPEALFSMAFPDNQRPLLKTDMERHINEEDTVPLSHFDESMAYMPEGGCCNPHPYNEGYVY
# HSF1, sequence (Q00613 whole entry): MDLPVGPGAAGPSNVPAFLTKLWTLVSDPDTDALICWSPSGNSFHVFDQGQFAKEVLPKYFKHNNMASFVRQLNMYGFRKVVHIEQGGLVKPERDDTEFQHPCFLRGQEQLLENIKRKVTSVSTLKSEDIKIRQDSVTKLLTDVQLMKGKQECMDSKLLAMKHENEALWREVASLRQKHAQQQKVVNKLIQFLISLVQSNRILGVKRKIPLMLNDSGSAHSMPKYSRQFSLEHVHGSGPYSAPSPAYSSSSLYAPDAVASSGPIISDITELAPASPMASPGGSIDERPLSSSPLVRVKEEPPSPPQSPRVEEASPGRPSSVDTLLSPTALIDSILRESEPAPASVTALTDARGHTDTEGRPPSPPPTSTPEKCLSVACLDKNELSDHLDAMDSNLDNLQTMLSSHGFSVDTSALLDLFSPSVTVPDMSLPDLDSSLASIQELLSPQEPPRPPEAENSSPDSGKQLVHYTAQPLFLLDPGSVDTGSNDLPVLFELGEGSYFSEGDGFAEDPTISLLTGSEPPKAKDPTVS
# ETV6, sequence (P41212 whole entry): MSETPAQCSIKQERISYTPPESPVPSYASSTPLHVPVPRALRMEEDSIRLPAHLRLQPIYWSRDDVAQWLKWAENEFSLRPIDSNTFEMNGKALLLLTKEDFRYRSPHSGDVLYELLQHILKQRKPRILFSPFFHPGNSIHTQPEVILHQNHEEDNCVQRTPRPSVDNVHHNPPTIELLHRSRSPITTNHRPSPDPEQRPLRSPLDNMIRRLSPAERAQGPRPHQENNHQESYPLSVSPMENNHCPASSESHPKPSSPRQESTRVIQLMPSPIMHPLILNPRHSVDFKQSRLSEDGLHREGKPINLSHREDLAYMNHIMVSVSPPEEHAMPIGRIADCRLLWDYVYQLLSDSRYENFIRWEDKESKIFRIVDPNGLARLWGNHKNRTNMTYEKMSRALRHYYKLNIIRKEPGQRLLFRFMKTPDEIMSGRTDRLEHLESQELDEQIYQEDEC
Sequence,binding signal (FEV),binding signal (ETV5),binding signal (HSF1),binding signal (SPIC),binding signal (ELF4),binding signal (ELK4),binding signal (ETV2),binding signal (ELF3),binding signal (ETV1),binding signal (ERF),binding signal (ETV3L),binding signal (ETS2),binding signal (SPDEF),binding signal (ETV7),binding signal (ELF5),binding signal (ETV3),binding signal (ETV6)
GATGGT,"1.07 fold enrichment (6-mer frequency, TF over GST control)","1.16 fold enrichment (6-mer frequency, TF over GST control)","1.02 fold enrichment (6-mer frequency, TF over GST control)","1.19 fold enrichment (6-mer frequency, TF over GST control)","1.11 fold enrichment (6-mer frequency, TF over GST control)","1.18 fold enrichment (6-mer frequency, TF over GST control)","1.37 fold enrichment (6-mer frequency, TF over GST control)","1.19 fold enrichment (6-mer frequency, TF over GST control)","1.22 fold enrichment (6-mer frequency, TF over GST control)","1.22 fold enrichment (6-mer frequency, TF over GST control)","1.19 fold enrichment (6-mer frequency, TF over GST control)","1.13 fold enrichment (6-mer frequency, TF over GST control)","1.04 fold enrichment (6-mer frequency, TF over GST control)","1.06 fold enrichment (6-mer frequency, TF over GST control)","1.08 fold enrichment (6-mer frequency, TF over GST control)","1.12 fold enrichment (6-mer frequency, TF over GST control)","1.1 fold enrichment (6-mer frequency, TF over GST control)"
AACAAG,"1.03 fold enrichment (6-mer frequency, TF over GST control)","1.14 fold enrichment (6-mer frequency, TF over GST control)","1.03 fold enrichment (6-mer frequency, TF over GST control)","1.15 fold enrichment (6-mer frequency, TF over GST control)","1.17 fold enrichment (6-mer frequency, TF over GST control)","1.01 fold enrichment (6-mer frequency, TF over GST control)","1 fold enrichment (6-mer frequency, TF over GST control)","1.26 fold enrichment (6-mer frequency, TF over GST control)","1.13 fold enrichment (6-mer frequency, TF over GST control)","1.19 fold enrichment (6-mer frequency, TF over GST control)","1.18 fold enrichment (6-mer frequency, TF over GST control)","1.06 fold enrichment (6-mer frequency, TF over GST control)","1.05 fold enrichment (6-mer frequency, TF over GST control)","1.14 fold enrichment (6-mer frequency, TF over GST control)","1.22 fold enrichment (6-mer frequency, TF over GST control)","1.11 fold enrichment (6-mer frequency, TF over GST control)","1.12 fold enrichment (6-mer frequency, TF over GST control)"
